Rows were chosen to be rich in hits. Some 8% of all compounds tested hit in one or more screens of this group.
Lassa entry = inhibitors of Lassa virus binding or entry into cells; 18,000 tested, 4.1% active; Lassa virus pseudotyped entry inhibition, cell-based qHTS; Potency, µM (series often up to 49.2 µM), inactives show top-dose activity change, negative = inhibition, usual class: inhibitors
Marburg entry = Marburg virus entry inhibition; Marburg virus pseudotype entry/binding inhibition, cell-based; Potency, µM (series often up to 49.2 µM), for inactives: at the highest dose activity change, negative = inhibition, most hits filed as inhibitors; 18,000 tested, 6.5% active
* marks the source's active call; other numbers are inactive results; u = inconclusive; x = no result given; ! = not active in a repeat; [ ] = another dose, or the depositor's remark. The call rests on the fitted dose curve; tested in HEK293 cells. On the % scale 0 is the no-effect control and ±100 the full control effect; potency means the concentration at half of the fitted maximal effect.

SMILES | Lassa entry | Marburg entry
Fc1cccc(COc2ccc(Nc3ncnc4sc(-c5ccco5)cc34)cc2Cl)c1 | -15.3% | u
CC(C)(C)NC[C@H](O)COc1cccc2[nH]c(C#N)cc12 | -3.1% | -12.9%
CCCCCCCC(=O)OCC(O)CO (stereo not given) | 0.5% | 13.4%
C[C@H]1CN(c2ccc(Br)cc2)C(=O)[C@H]1CC(=O)Nc1ccc(Br)cc1 | 13.8% | u
COc1ccc(Nc2nccc(NCCO)n2)cc1 | 6.0% | 18.0%
COC(=O)CC=C1c2ccccc2[C@@H](O)[C@@H]1C | -16.8%[8.59 µM] | 52.2%[8.59 µM]
Cc1cccc(CNc2ccnc(-c3ccccc3CN(C)C)n2)c1 | u | 11.2µM*
CCN1C(=NCCCOC(C)C)N[C@H](c2ccccc2)[C@H](C(=O)OC)[C@H]1C | 32.6%[8.59 µM] | 0.1%[8.59 µM]
O=C(Nc1ccc(S(=O)(=O)N2CCOCC2)cc1)c1cc(Cl)ccc1NS(=O)(=O)c1ccc(Cl)s1 | -14.2% | 13.3%
CCOC(=O)CN1C(=O)[C@]2(O[C@H](COc3ccccc3)CC3=C2CCC3)c2ccccc21 | -14.7%[8.59 µM] | 30.2%[8.59 µM]
O=S1(=O)CC(N2CC=CC2)CN1Cc1cn(Cc2ccc(C(F)(F)F)cc2)nn1 (stereo not given) | 6.9% | 17.9%
COC(=O)C1=C(C)N(CCC(C)O[Si](C)(C)C(C)(C)C)C(=O)N(C(C)=O)C1c1ccccc1 (stereo not given) | 2.9%[8.59 µM] | 7.2%[8.59 µM]
COC(=O)CC=C1c2ccc(OC)cc2[C@@H](OC)[C@@H]1C | x | 3.5%[8.59 µM]
Cc1ccc(C2(O)CCN(CCCC(=O)c3ccc(F)cc3)CC2)cc1 | -18.0% | u
C[C@@H](C(=O)OC1C[C@H]2CC[C@@H](C1)N2C)c1ccc(Br)cc1 (stereo not given in full) | -16.6% | u
C=CC1CC2C=CCS[P@@](=O)(O1)O2 (stereo not given in full) | -4.8% | 3.9%
O=S1(=O)CCSCCN1Cc1ccc(Br)cc1 | 16.7% | 5.9%
O=C1[C@@H]2[C@H]3[C@H](O)[C@H](O)CC(=NOC[C@@H](O)COCc4ccco4)[C@H]3CC[C@H]2C(=O)N1c1ccc(F)cc1F | 11.7%[8.59 µM] | 14.1%[8.59 µM]
COc1ccc(CN2CCCC(c3nc(-c4ccncc4)ncc3-c3ccccc3C)C2)c(OC)c1 (stereo not given) | 17.8µM* | 3.55µM*
CCC(=O)O[C@]1(c2ccccc2)CCN(C)C[C@H]1C | -4.4% | 6.8%
NC(=O)c1sc(-n2cnc3ccccc32)cc1OCc1ccccc1Br | x | 15.8µM*
C=C(C)CN1CC[C@@]23c4c5ccc(O)c4O[C@H]2c2[nH]c4ccccc4c2C[C@]3(O)[C@@H]1C5 | u | 22.4µM*
C=C[C@@H]1C[C@H](C=C)OP(=O)(OCC(=C)C)O1 (stereo not given in full) | 32.6% | 50.1%
CCCCC/C=C/C=C1/C(=O)C=C[C@@H]1C/C=C\CCCC(=O)O | 15.8µM*! | u
COc1cc([C@@H]2c3cc4c(cc3C(OC3OC5COC(C)OC5C(O)C3O)C3COC(=O)[C@@H]32)OCO4)cc(OC)c1O (stereo not given in full) | 7.94µM* | 25.1µM*
SMILES | Lassa entry | Marburg entry
CCN1C(=NCc2ccc3c(c2)OCO3)NC(c2ccccc2)C(C(=O)OC)=C1C (stereo not given) | -3.6%[8.59 µM] | -18.1%[8.59 µM]
COc1cc([C@@H]2c3cc4c(cc3C(O[C@@H]3O[C@@H]5COC(c6cccs6)O[C@H]5[C@H](O)[C@H]3O)C3COC(=O)[C@@H]32)OCO4)cc(OC)c1O (stereo not given in full) | 3.98µM* | u
CCON=O | 10µM* | -18.5%
COCCN1C(=NCC(C)C)NC(c2ccccc2)C(C(=O)OC)=C1C (stereo not given) | x | 28.6%[8.59 µM]
CCC1OC(=O)C(C)[C@@H](O[C@H]2C[C@@](C)(OC)C(O)C(C)O2)C(C)[C@@H](O[C@@H]2OC(C)CC(N(C)C)C2O)[C@@](C)(O)CC(C)CN(C)C(C)C(O)[C@]1(C)O (stereo not given in full) | u | 0.631µM*
Cc1ccccc1Nc1oc(-c2ccccc2)nc1C=Cc1ccccc1 | 9.6%[8.59 µM] | -21.3%[8.59 µM]
C=C/C(=C/C(=O)C[C@H](C)C[C@@H](C)CC[C@H](O)[C@H](C)C(=O)C[C@@H](O)[C@H](C)[C@@H](C)OC(=O)C[C@@H](O)C1=C(C)C(=O)OC1=O)CC | 2µM* | 2.51µM*
CC(=O)OC[C@H]1O[C@H](C#Cc2ccc(C(C)(C)C)cc2)C=C[C@H]1OC(C)=O | -25.6%[8.59 µM] | u
COc1ccc2c(c1)c(C1=C(c3c[nH]c4ccccc34)C(=O)NC1=O)cn2CCCN(C)C | u | 7.08µM*
COc1ccccc1C(=O)N(Cc1cc2cc3c(cc2nc1N(C)C)OCO3)CC1CCCO1 (stereo not given) | 11.2µM* | 12.6µM*
C[C@H]1C[C@@H](C)O[C@@]2(C1)C(=O)N(Cc1ccccc1C(F)(F)F)c1ccccc12 | 1.3%[8.59 µM] | -15.0%[8.59 µM]
CC1(C)CC(n2cnc(-c3ccc(F)cc3)c2-c2ccnc(N)n2)CC(C)(C)N1 | 27.4% | u
C[C@H]1C=CCC(=O)NCc2cccc(c2)CNC(=O)N[C@@H]1c1ccccc1 | 6.7%[8.59 µM] | u
C[C@@H]1[C@H]2CC[C@@H]3[C@@H]4CC=C5C[C@@H](N(C)C)CC[C@]5(C)[C@@H]4CC[C@@]32CN1C | -9.1%[17.8 µM] | 5.62µM*
